# According to ChEMBL document CHEMBL3988442, “University of Dundee, Small-Polar-MMV Screening Library” (2021):
# For some of these results: Entries with a potency or affinity are not part of this list.
# Tests used:
# Parameters in all cases: scale not given: direction of the effect not stated beside the values
# [1] = biological target: Protein translocase subunit SecA (Escherichia coli (strain K12)) (UniProt P10408); test: Assay to Identify E. coli SecA ATPase Inhibitors; type: functional; settings: 30 µM
# Protein translocase subunit SecA (Escherichia coli (strain K12)), sequence (P10408 whole entry): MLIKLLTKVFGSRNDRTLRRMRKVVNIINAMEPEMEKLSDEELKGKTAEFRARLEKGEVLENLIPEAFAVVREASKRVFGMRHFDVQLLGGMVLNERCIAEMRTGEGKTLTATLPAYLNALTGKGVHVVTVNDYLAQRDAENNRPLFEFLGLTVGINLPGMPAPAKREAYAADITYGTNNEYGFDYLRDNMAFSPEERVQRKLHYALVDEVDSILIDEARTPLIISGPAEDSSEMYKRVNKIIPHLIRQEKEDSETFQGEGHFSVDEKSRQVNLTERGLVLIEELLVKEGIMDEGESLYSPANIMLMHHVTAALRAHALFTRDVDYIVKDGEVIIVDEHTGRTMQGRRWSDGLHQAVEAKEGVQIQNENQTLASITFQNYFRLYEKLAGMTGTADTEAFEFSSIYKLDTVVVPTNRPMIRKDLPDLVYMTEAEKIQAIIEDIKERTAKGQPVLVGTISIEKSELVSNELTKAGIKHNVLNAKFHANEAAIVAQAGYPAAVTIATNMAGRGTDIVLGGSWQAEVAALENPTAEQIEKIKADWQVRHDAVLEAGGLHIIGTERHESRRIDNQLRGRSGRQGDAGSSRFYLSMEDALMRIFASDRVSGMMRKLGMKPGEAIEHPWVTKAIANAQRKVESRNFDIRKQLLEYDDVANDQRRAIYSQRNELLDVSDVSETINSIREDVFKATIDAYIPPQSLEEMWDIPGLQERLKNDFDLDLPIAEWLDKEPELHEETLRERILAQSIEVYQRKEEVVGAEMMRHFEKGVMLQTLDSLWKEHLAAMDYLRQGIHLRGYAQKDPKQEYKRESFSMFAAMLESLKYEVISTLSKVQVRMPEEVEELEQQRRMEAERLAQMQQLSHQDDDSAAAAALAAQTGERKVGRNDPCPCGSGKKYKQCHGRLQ
# [2] = biological target: T1, Ubiquitin-activating enzyme e1, putative (Leishmania donovani (strain BPK282A1)) (UniProt E9BSI1); test: Leishmania donovani Ubiquitin Activating Enzyme (LdE1); type: functional; settings: 30 µM
# T1 sequence (whole entry): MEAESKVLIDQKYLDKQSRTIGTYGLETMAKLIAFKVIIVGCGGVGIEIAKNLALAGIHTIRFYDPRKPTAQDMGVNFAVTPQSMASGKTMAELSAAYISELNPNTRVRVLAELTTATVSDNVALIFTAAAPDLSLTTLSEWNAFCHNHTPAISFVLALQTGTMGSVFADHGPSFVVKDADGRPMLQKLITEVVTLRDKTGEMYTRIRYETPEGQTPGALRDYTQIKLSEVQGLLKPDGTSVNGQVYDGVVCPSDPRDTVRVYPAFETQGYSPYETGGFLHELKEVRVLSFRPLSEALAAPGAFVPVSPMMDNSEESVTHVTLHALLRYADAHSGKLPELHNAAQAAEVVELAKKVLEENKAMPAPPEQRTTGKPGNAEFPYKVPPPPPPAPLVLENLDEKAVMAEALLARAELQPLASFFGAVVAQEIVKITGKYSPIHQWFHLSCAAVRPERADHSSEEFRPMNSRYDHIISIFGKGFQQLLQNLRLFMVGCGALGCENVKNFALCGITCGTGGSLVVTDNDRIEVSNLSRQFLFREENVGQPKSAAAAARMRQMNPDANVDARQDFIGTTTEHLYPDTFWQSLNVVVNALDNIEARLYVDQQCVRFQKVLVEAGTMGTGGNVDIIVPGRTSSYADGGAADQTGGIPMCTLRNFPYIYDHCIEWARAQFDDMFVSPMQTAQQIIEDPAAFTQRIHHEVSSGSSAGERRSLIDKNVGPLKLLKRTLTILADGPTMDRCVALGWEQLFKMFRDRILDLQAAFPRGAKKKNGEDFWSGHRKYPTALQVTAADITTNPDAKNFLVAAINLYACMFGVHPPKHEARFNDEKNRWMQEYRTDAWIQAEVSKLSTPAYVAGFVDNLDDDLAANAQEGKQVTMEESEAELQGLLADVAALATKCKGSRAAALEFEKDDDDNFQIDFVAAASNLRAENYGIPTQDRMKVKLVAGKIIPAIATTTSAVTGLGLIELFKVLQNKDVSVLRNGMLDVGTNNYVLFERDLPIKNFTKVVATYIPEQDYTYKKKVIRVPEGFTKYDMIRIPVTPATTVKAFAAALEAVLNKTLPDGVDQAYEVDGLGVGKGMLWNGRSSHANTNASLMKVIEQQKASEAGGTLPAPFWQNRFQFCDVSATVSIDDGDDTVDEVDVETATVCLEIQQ
# [3] = biological target: AMP-activated protein kinase, AMPK (Homo sapiens) (UniProt P54646+O43741+P54619+Q9UGJ0+Q9Y478+Q13131+Q9UGI9); test: AMP-dependent Kinase enzyme assay. An in vitro enzyme assay that detects ADP turnover that is directly proportional to AMPK activity. This uses naive AMPK that is activated during the assay with MK-8722; type: functional; settings: 30 µM
# [4] = biological target: Sialic acid-binding Ig-like lectin 9 (Homo sapiens) (UniProt Q9Y336); test: Hs-Siglec9 ALPHAscreen SOP 20170721; settings: 10 µM
# Sialic acid-binding Ig-like lectin 9 (Homo sapiens), sequence (Q9Y336 whole entry): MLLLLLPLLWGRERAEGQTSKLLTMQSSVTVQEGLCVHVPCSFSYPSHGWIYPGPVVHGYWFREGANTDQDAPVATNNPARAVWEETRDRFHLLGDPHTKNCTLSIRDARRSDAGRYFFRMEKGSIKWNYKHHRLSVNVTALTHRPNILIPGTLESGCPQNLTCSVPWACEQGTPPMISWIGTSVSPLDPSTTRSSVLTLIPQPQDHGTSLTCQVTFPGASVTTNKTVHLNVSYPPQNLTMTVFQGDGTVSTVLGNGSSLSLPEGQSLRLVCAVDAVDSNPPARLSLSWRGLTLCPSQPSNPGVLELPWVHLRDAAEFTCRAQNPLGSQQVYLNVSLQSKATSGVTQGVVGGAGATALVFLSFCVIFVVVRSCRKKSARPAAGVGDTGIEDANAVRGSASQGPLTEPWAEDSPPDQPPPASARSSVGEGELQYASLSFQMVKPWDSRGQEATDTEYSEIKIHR
# Trypanosoma cruzi = test: Trypanosoma cruzi phosphomannomutase and mannose-1-phosphate guanylyltransferase assay; type: functional; settings: 10 µM
# [5] = biological target: T2, Arginase-2, mitochondrial (Homo sapiens) (UniProt P78540); test: in vitro enzyme assay to detect the production of urea directly proportional to the activity of Arginase II; type: functional; settings: 33.3 µM; also: in the data most compounds retested in dose-response had high values
# T2 sequence (whole entry): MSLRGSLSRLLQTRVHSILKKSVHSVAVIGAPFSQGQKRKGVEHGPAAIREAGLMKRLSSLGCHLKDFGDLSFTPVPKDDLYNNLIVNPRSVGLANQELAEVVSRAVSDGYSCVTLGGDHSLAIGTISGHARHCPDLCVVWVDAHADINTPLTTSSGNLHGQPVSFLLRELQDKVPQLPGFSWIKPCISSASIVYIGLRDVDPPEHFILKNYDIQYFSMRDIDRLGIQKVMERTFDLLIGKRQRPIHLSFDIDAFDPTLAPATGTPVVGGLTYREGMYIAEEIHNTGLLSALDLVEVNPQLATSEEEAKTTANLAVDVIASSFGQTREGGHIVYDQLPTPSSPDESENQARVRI
# [6] = biological target: T3, Proteasome subunit beta (Trypanosoma cruzi) (UniProt O96673); test: Trypanosoma cruzi proteasome chymotrypsin-like activity (TcProtChymo) assay.; also: in the data most compounds retested in dose-response had high values; type: functional; settings: 9.37 µM
# T3 sequence (whole entry): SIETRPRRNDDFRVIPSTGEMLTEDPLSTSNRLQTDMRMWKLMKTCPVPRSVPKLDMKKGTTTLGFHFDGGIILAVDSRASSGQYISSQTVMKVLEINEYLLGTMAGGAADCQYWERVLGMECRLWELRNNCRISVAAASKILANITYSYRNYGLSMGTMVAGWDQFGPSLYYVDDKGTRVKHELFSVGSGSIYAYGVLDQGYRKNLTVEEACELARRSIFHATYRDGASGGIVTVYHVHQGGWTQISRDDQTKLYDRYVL
# Homo sapiens = species on record: Homo sapiens; test: To identify inhibition of the IFN signalling (Jak-Stat) pathway via expression of an eGFP reporter gene under the control of an IFN-stimulated response element (ISRE) containing MxA promoter.; type: functional; settings: 30 µM
# [7] = biological target: T4, Tyrosyl-tRNA synthetase, putative (Trypanosoma cruzi (strain CL Brener)) (UniProt Q4DSP6); test: Trypanosoma cruzi tyrosyl tRNA synthetase (TcYRS) _High Tyrosine SOP; type: functional; settings: 30 µM; also: in the data most compounds retested in dose-response had high values
# T4 sequence (whole entry): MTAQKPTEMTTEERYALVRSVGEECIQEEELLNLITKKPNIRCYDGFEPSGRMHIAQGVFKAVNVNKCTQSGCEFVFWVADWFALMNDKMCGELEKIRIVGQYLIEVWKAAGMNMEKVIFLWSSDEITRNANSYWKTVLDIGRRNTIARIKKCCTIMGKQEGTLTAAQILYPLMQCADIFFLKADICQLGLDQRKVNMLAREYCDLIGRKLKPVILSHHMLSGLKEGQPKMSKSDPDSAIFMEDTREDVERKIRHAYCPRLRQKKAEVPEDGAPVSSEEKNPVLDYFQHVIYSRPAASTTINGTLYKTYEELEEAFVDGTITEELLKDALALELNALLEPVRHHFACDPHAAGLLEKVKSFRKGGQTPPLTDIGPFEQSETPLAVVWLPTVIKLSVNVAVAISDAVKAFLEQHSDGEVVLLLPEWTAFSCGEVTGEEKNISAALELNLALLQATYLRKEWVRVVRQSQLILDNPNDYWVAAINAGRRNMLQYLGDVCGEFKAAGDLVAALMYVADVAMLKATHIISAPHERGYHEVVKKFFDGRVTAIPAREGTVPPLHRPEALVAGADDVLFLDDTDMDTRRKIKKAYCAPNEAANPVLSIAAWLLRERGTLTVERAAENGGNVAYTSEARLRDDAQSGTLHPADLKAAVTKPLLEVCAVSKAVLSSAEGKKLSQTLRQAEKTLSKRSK
# [8] = biological target: T4, Tyrosyl-tRNA synthetase, putative (Trypanosoma cruzi (strain CL Brener)); test: Trypanosoma cruzi tyrosyl tRNA synthetase (TcYRS) SOP; type: functional; settings: 30 µM
# [9] = biological target: Chromo domain-containing protein 1 (Saccharomyces cerevisiae (strain ATCC 204508 / S288c) (Baker's yeast)) (UniProt P32657); test: ScCHD-1 Enzyme Inhibition Assay; type: functional; settings: 30 µM; also: in the data most compounds retested in dose-response had high values
# Chromo domain-containing protein 1 (Saccharomyces cerevisiae (strain ATCC 204508 / S288c) (Baker's yeast)), sequence (P32657 whole entry, the tested form may be a part): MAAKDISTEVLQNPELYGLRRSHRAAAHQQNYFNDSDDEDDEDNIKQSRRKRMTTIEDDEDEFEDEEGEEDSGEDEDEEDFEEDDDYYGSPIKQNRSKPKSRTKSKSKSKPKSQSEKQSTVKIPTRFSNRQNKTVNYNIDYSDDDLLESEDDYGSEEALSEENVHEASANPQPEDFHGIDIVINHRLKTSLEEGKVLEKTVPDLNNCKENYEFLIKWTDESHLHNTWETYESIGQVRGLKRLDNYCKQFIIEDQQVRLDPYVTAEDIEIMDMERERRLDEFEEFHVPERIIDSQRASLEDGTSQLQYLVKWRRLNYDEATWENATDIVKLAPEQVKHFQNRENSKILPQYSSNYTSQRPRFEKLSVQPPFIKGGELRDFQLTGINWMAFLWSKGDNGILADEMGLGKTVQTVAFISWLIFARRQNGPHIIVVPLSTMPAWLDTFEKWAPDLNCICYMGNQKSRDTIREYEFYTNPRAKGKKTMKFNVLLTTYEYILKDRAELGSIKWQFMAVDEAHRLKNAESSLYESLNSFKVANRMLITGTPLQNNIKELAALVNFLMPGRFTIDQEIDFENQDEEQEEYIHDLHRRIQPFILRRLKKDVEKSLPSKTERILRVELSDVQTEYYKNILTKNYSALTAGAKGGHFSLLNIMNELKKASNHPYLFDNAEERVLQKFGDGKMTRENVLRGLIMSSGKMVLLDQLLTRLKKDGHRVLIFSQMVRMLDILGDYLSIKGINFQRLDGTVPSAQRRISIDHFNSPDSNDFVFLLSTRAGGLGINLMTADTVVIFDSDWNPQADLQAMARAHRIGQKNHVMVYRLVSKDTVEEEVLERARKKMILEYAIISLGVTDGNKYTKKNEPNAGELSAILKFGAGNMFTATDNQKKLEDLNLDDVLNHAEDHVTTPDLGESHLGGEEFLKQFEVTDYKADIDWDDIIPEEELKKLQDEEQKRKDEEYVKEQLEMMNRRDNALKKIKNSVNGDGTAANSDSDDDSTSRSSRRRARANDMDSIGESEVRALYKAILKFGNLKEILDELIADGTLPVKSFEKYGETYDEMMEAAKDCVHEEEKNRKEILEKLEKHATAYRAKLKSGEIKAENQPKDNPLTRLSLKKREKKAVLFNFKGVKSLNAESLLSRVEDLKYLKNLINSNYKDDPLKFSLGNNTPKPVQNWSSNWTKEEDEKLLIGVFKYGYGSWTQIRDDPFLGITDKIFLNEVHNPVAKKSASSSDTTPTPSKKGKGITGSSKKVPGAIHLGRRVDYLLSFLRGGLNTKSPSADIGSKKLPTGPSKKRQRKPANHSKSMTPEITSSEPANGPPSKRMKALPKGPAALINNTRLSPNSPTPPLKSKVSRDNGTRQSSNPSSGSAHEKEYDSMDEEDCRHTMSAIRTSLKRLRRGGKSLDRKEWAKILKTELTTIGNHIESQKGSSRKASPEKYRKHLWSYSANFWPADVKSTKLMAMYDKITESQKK
Structure (SMILES),Percent Effect [1],Percent Effect [2],Percent Effect [3],Percent Effect [4],Percent Effect (Trypanosoma cruzi),Percent Effect [5],Percent Effect [6],Percent Effect (Homo sapiens),Percent Effect [7],Percent Effect [8],Percent Effect [9]
C[C@@H]1CN(C(=O)c2cnc(C3CC3)nc2)CC[C@@]1(O)C1CCOCC1,-3.43%,10.8%,-4.34%,21.6%,4.44%,-8.57%,6.55%,-5.6%,4.76%,9.76%,-5.75%
Cc1nc2ccccn2c1CN(Cc1cccnc1)CC1CCCO1 (stereo not given),-1.83%,-2.74%,2.15%,0.744%,-6.27%,0.455%,7.63%,13.7%,-2.15%,-2.5%,-1.23%
N#Cc1ccc(S(=O)(=O)NC(=O)C2CC2)c(C(F)(F)F)c1,-6.08%,21.6%,-10.9%,20.8%,4.81%,-6.41%,6.49%,7.08%,6.4%,23.5%,-7.62%
CCCc1nc(C)c(C(=O)NS(=O)(=O)c2ccc(C#N)cc2)s1,-4.98%,10.8%,-2.15%,25.9%,6.18%,0.476%,9.14%,2.07%,0.529%,9.76%,-9.01%
Cc1ccc([C@@H]2CN(S(=O)(=O)N(C)C)C[C@H]2N(C)C)cc1,-5.32%,13.5%,-7.05%,37%,3.42%,45.9%,8.84%,-3.64%,4.3%,11.1%,-14.3%
CCn1nc(C)c2nc(C(C)C)nc(NCCOC)c21,-4.55%,6.67%,7.63%,3.6%,2.36%,-4.4%,15.5%,19.2%,5.29%,12.8%,-9.33%
O=C(NCc1ccco1)[C@@]12CCO[C@@H]1CCN(CCN1CCCC1)C2,-6.16%,16%,-5.27%,-2.5%,5.21%,-51.1%,18.5%,-5.93%,6.25%,22.5%,-12%
CC1N(CC2CC2)C(=O)COC12CCN(Cc1nccs1)CC2 (stereo not given),-2.73%,11%,-7.81%,11.6%,5.56%,-2%,11.2%,-5.88%,4.17%,6.17%,-5.43%
CCOc1cccc2c1OCC(C(=O)NS(=O)(=O)Cc1ccccc1)=C2,-2.71%,0%,1.17%,-4.5%,-8.59%,24.9%,2.52%,24.4%,-10.3%,-6.17%,-6.55%
CCOc1ccc(CC(CNC(=O)c2ccoc2)C(N)=O)cc1 (stereo not given),-5.97%,13%,-355%,-18.6%,8.13%,-3.16%,16.7%,7.68%,7.62%,21.2%,-16.2%
Cc1ccsc1CN(Cc1ccccn1)CC(C)C,-2.24%,1.39%,-11.5%,11.7%,4.76%,8.39%,8.95%,-27.8%,7.37%,7.69%,-1.62%
COc1cc2nc(C)n(CC(=O)NCCCN(C)C)c(=O)c2cc1OC,-0.823%,20%,-6.34%,-3.21%,4.13%,-2.99%,17.4%,12.2%,6.35%,15.4%,-9.62%
O=C(CCc1ccccn1)N1CCN(C(=O)CC2CCCCC2)CC1,-6.55%,15.6%,-6.12%,-12.3%,4.41%,-5.68%,10.9%,4.51%,5.71%,18.8%,-18.5%
O=c1cc2c(nn1CN1CCOCC1)CCC2,-2.09%,14.7%,-2.08%,-0.0396%,-0.786%,-6.87%,11.3%,14.3%,6.35%,15.4%,-8.17%
COc1ccc(CN2CC[C@H]3[C@H]2CCN3C(=O)c2cnn(C)c2)cc1,-0.777%,13.5%,4.48%,-12.3%,-3.23%,2.87%,12.2%,9.65%,1.08%,7.69%,-5.75%
N#Cc1cn(C2CC2)c(=O)n(CC(O)c2ccccc2F)c1=O (stereo not given),-3.42%,21.1%,-2.46%,7.51%,6.58%,-1.15%,10.7%,0.878%,6.37%,19.5%,-13.4%
CCO[C@@H]1CCN(C(=O)c2cscn2)[C@@H]1Cc1cnn(C)c1,-1.12%,0%,9.65%,4.98%,-5.12%,2.1%,-1.15%,1.8%,2.13%,3.85%,1.69%
Cc1ccc(-c2cc(N)c(=O)n(CC(=O)NCC3CCCCC3)n2)s1,-3.51%,9.46%,11.8%,-4.16%,-6.13%,-2.09%,12.3%,9.89%,-6.45%,3.9%,-4.23%
COc1ccc(C)cc1CSCCn1nc2ccccn2c1=O,-4.01%,20.8%,-1.24%,-10.9%,4.6%,-1.47%,12.7%,11.9%,3.81%,21.2%,-22.4%
Cc1nn(C)c(Cl)c1C(=O)NCC(c1ccsc1)N(C)C (stereo not given),-3.36%,17.7%,-4.46%,-7.25%,7.65%,1.14%,4.18%,-12.9%,5.42%,16.5%,-6.9%
